Screening results from PubChem BioAssay.
WT yeast gro inh = growth inhibition of WT yeast, mitochondrial fusion screen; mitochondrial fusion phenotypic screen, WT strain; 190,000 tested, 2.1% active; inhibition, % at 10 µM; in the data active = inhibition above about 58%; tested in S. cerevisiae
Lmaj promast = Leishmania major promastigote growth inhibition. Leishmania major promastigotes, resazurin fluorescence viability. inhibition, % at 10 µM. 200,000 tested, 9% active. AID 1063; in the data active = inhibition above about 50%;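 also: promastigotes grown with compound for 44 hours at 28 °C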
Cl transport mod = modulators of human KCC2 chloride dependent transport. 190,000 tested, 2.2% active. AID 1456. Q9H2X9. KCC2 cells, thallium flux FluoZin-2 fluorescence. B-score of Tl+ flux slope (higher = more flux/activation; lower = inhibition) at 10 µM;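 active = thallium flux slope and its plate-corrected score both differing from the plate sample mean at a set confidence after two filtering rounds, in either direction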;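 also: slope of fluorescence scaled to starting intensity during 10 to 20 s after thallium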
m-calpain inh = blocks pig calpain II enzyme activity. purified calpain II, fluorogenic peptide substrate, 30 min. inhibition, % at 16 µM. 220,000 tested, 0.37% active. AID 1236;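 active = inhibition above about 50%, limit read from the data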
ROMK mod = human ROMK K+ channel modulation, primary screen | P48048 | Tet-inducible ROMK, thallium flux fluorescence; actives lie on both sides | B-score at 10 µM | 130,000 tested, 2% active;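 active = signal ratio slope over the read window, or its plate-corrected B-score, at least 3 SD from the plate mean, either direction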;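 also: B-score of the F/F0 ratio slope over 7 to 12 s after thallium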
Numbers stand for hits; – = inactive; · = no result shown. A selection: hits, their analogues and other compounds. The true share with any hit is near 12%.

SMILES	WT yeast gro inh	Lmaj promast	Cl transport mod	m-calpain inh	ROMK mod
CCC(C)(CC(=O)O)CC(=O)Nc1cc(C(F)(F)F)cc(C(F)(F)F)c1 (stereo not given)	·	·	·	–	·
CCN(CC)S(=O)(=O)c1ccc(OC)c(NC(=O)CSc2cc(Cl)ccc2Cl)c1	–	98	–	–	–
COc1ccc(C)c(-n2c(N)cc(=O)n(Cc3ccccc3)c2=O)c1	·	·	–	–	·
CC1(C)C2CCC1(CS(=O)(=O)Nc1ccc(S(=O)(=O)N3CCCC3)cc1)C(=O)C2 (stereo not given)	–	50.3	–	–	–
OCC1CCCN(c2nc(CN3CCCCC3)nc3scc(-c4ccccc4)c23)C1 (stereo not given)	–	–	–	–	·
O=Cc1c[nH]c2ncccc12	·	·	·	–	·
CCN(CC)S(=O)(=O)c1ccc(C(=O)OCC(=O)NCCN2C(=O)CSC2=O)cc1	–	–	–	–	–
CC(C)n1c(=S)[nH]c2ccccc2c1=O	–	–	37.5	–	·
COC(=O)NNC(=O)c1ccccc1OC	–	–	–	–	–
CCc1nc2oc3cc(OC)ccc3c(=O)c2c(=O)n1Cc1ccccc1	–	95	·	–	–
Cc1ccc2nc(N/N=C\c3ccc([N+](=O)[O-])o3)nc(-c3ccccc3)c2c1	–	97.7	–	–	–
O=C(Cn1cnc([N+](=O)[O-])n1)N/N=C/c1cccc(Cl)c1	–	63	–	–	–
O=S(=O)(c1ccc(Cl)cc1)N1CCN(C2CCN(Cc3ccccc3)CC2)CC1	–	99	–	–	–
Cc1cc(C)c2sc(C)[n+](CCCS(=O)(=O)[O-])c2c1	–	–	–	–	–
Cc1ccc(O)c(-c2cc(-c3cccc(F)c3)n[nH]2)c1	·	99.0	·	–	–
O=C(/C=C/c1ccccc1)NCCc1ccc2c(c1)OCCO2	–	–	–	–	·
Cc1ccc(C(=O)NCCSC2CCCCC2)cc1S(=O)(=O)Nc1ccccc1	–	97	·	–	·
CC(=O)Nc1ccc(NC(=O)C(C)OC(=O)CNS(=O)(=O)c2cccc(Cl)c2)cc1 (stereo not given)	–	82	–	–	–
CCN1C(=O)c2cccc3c(NC(=O)c4ccccc4)ccc1c23	–	91	–	–	·
CN(C(=O)c1ccc2c(Cl)c3c(nc2c1)CCC3)c1ccccc1	–	–	–	–	–
OC(CNCCC(c1ccccc1)c1ccccc1)COc1ccccc1 (stereo not given)	74	–	–	–	–
C=CCC(CC=C)(NC(=O)c1ccccc1C(=O)O)c1ccccc1	–	–	–	–	–
COc1ccccc1C(=O)NC(=O)Nc1nc(-c2ccccc2)cc(C(F)(F)F)n1	·	·	–	–	·
CCOC(=O)C(C)/C(C)=N\Nc1ccc([N+](=O)[O-])cc1[N+](=O)[O-] (stereo not given)	–	–	–	52	·
COC(=O)C1=CC(C(=O)c2cccs2)=NN(c2ccc(OC)cc2)C1C(=O)OC (stereo not given)	–	–	–	–	–
SMILES	WT yeast gro inh	Lmaj promast	Cl transport mod	m-calpain inh	ROMK mod
CCOC(=O)COc1ccccc1/C=C\[N+](=O)[O-]	69	100	–	–	·
CC(=O)Nc1ccc(C(=O)OCC(=O)Nc2ccccc2Sc2ccccc2)cc1	83.0	–	–	–	–
CCc1nc2n(n1)C(O)c1cc([N+](=O)[O-])ccc1S2 (stereo not given)	·	·	–	–	·
Clc1nc(-c2cccnc2)nc2scc(-c3ccccc3)c12	77	–	–	–	–
Cc1ccc(N/N=C(/Sc2nnnn2-c2ccccc2)C(=O)c2ccccc2)cc1	–	–	–	–	–
CC1CCN(c2c(NCC3CCC(C(=O)NCc4ccccc4Cl)CC3)c(=O)c2=O)CC1 (stereo not given)	–	–	–	–	–
Cc1ccc(NS(=O)(=O)c2cc(C(=O)Nc3cccc([N+](=O)[O-])c3)ccc2C)cc1	64	67	–	–	–
C/C(=N\Nc1nc(-c2ccccc2)cs1)c1cccs1	–	79.2	–	–	·
Cc1cccc(C2CC(c3ccc(F)cc3)Nc3nc(N)nn32)c1 (stereo not given)	–	93	–	–	·
O=C(N=Nc1c(O)[nH]c2ccc([N+](=O)[O-])cc12)c1cc(-c2ccccc2Cl)nc2ccccc12	–	–	–	69.0	·
CCOc1ccccc1C1C(C(=O)Nc2ccccc2OC)=C(C)Nc2nnnn21 (stereo not given)	·	–	–	–	–
O=C(COC(=O)c1ccc(S(=O)(=O)N2CCCC2)cc1)NCc1ccco1	·	·	–	–	·
O=C1CC(N2CCN(C(c3ccccc3)c3ccccc3)CC2)C(=O)N1Cc1ccc(N2CCCC2=O)cc1 (stereo not given)	–	97.9	–	–	·
O=C(CCS(=O)(=O)c1ccc(Cl)cc1)Nc1ccc(N2CCOCC2)cc1	·	·	–	–	·
